# Assay outcomes (PubChem)
# The list is not random: actives were taken first. Their share in the collection is about 4.2%.
# DAX1 inh – DAX1 (NR0B1) inhibitors on StAR promoter, primary screen, cell-based, luminescence, SF-1 (NR5A1), full-length DAX-1. HEK293T StAR-luciferase reporter, SF-1/DAX-1 repression relief. inhibition, % at 6.8 µM. hit rate 1.1% among 370,000. AID 652010, 2013;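 active means inhibition above the mean over all tested compounds plus 3 SD, cut at about 3.6% in these data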;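 further: 0% = DAX-1 cells with DMSO and 100% = cells lacking DAX-1 with DMSO; higher inhibition means more luminescence from relief of DAX-1 repression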
# Wnt act – Wnt/beta-catenin pathway activators, primary screen, cell-based, plate reader, single point; Wnt/beta-catenin reporter cell assay, activator; activation, % at 9.35 µM; hit rate 1.2% among 300,000; in the data active means activation above about 30%, passing the limit was not always enough; inconclusive means no clear call, values can overlap the other calls;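 further: 0% = neutral control wells and 100% = positive control wells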
# ssDAF12 agonist – S. stercoralis DAF-12 nuclear receptor activators, primary screen, cell-based, luminescence, HEK293, GRIP1 co-expression, lit1-tk-luc; Nuclear hormone receptor DAF-12 (Strongyloides stercoralis); hit rate 1% among 370,000; activation, % at 6.8 µM; AID 652126, 2013; HEK293 ssDAF-12/GRIP1 lit1-tk-luc reporter; % of 3 µM dafachronic acid response;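 active means activation above the mean over all tested compounds plus 3 SD, cut at about 0.9% in these data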;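 further: 0% = DMSO-only wells and 100% = 3 µM delta7-dafachronic acid wells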
# esBAF inh – Bmi1 luciferase reporter increase in mESCs, primary screen, esBAF inhibitor project, mouse ES cells, Bmi1 luciferase knock-in, single point | 24 h; 100% = twice the neutral-well signal | reporter increase, % at 12.5 µM | hit rate 2% among 350,000; in the data active means activation above about 40%; inconclusive means no clear call, values can overlap the other calls;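 further: 0% = median of the plate's neutral control wells and 100% = double that signal; a rise in the Bmi1 reporter signal indicates esBAF inhibition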
# hgDAF12 agonist – H. glycines DAF-12 receptor agonists, primary screen, cell-based, luminescence, HEK293, GAL4 fusion, UAS-luciferase; Nuclear hormone receptor DAF-12 (Heterodera glycines), GAL4 fusion; HEK293 GAL4-hgDAF12 UAS-luciferase reporter, agonist luminescence; normalized to butyrate control; activation, % at 6.8 µM; hit rate 1.8% among 370,000; AID 687014, 2013;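 active means activation above a cutoff set at the mean of all screened compounds plus 3 SD, cut at about 10% in these data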;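 further: 0% = DMSO wells and 100% = sodium butyrate wells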
# hcDAF-12 act – H. contortus DAF-12 nuclear receptor activators, primary screen, cell-based, luminescence, HEK293, lit1-tk-luc reporter. HEK293 hcDAF-12 lit1-tk-luc reporter; 0% DMSO, 100% Δ7-dafachronic acid. hit rate 1.4% among 370,000. activation, % at 6.8 µM;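 active means activation above the mean of all tested compounds plus 3 SD, cut at about 5.5% in these data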;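 further: 100% = response to 3 µM Δ7-dafachronic acid high control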
# * = called active by the depositor; ? = inconclusive; · = no result shown.
SMILES,DAX1 inh,Wnt act,ssDAF12 agonist,esBAF inh,hgDAF12 agonist,hcDAF-12 act
Cn1cccc1/C=C1\CCC/C(=C\c2cccn2C)C1=O,1,71*,-1,81*,0,2
Cc1ccc2oc(-c3cccc(NC(=O)/C=C/c4cccc([N+](=O)[O-])c4)c3C)nc2c1,1,12,0,·,9,6.2*
COc1cccc(-c2noc(CCC(=O)N3CCN(c4cc(C)ccc4C)CC3)n2)c1,0,-1,-2,2,3,0
CCn1c(CNC(=O)c2ccc(Cl)cc2)nnc1SCC(=O)N1CCOCC1,4.5*,-1,-1,-1,0,0
CC=Cc1ccc2n(c1=O)C[C@@H]1[C@@H](CO)[C@H](C(=O)NCC)[C@H]2N1Cc1ccccc1 (mixture of isomers),·,·,·,-2,·,·
Cc1ccnc(SCc2cc(=O)c(OC(=O)c3ccc(Br)o3)co2)n1,0,51*,-1,·,0,-1
Cc1ccc(S(=O)(=O)N(C)C[C@H]2OCCCC[C@H](C)Oc3ccc(NC(=O)Nc4ccc5c(c4)OCO5)cc3C(=O)N([C@H](C)CO)C[C@H]2C)cc1,·,·,·,49*,·,·
CC(=O)Nc1ccc(-c2nnc(SCC(=O)Nc3ccc4c(c3)oc3ccccc34)n2C)cc1,0,27,0,53*,8,4
O=C(Nc1cccc(-c2nc3ccccc3o2)c1)c1cccnc1,-1,-1,-2,·,1,-2
Clc1ccc(C=Cc2ccccn2)cc1,3,-3,1,?,13*,6
O=C(Nc1nccs1)c1ccc(Br)cc1,1,12,0,43*,9,5
O=C(CNC(=O)N1CC(=O)Nc2ccccc21)Nc1ccccc1F,0,0,1.0*,11,4,3
C/C=C/c1ccc([C@H]2[C@@H](CNC(C)=O)N(C(=O)Cc3ccncc3)[C@H]2CO)cc1,·,·,·,-1,·,·
CCC(=O)NC(c1ccc(OC)cc1)c1c(O)ccc2ccccc12 (stereo not given),-2,-5,-1,3,0,-1
CC(C)NC(=O)N(C)C[C@@H]1Oc2ccc(NC(=O)c3ccncc3)cc2C(=O)N([C@H](C)CO)C[C@H]1C,·,·,·,-4,·,·
COc1ccc(NC(=O)N(C)C[C@@H]2Oc3c(NC(=O)Nc4c(C)noc4C)cccc3C(=O)N([C@@H](C)CO)C[C@H]2C)cc1,·,·,·,-6,·,·
O=c1oc2ccccc2cc1-c1csc(NN=C2CCCCC2)n1,0,·,-1,66*,3,0
Cc1noc(C)c1NC(=O)N(C)C[C@H]1Oc2c(NC(=O)NC3CCCCC3)cccc2C(=O)N([C@H](C)CO)C[C@@H]1C,·,·,·,4,·,·
COc1ccc(OC)c(Nc2nc(-c3sc(C)nc3C)cs2)c1,-1,-5,-1,20,-3,-2
CCOC(=O)N1CCN(C(=O)c2ccc3nc(N4CCCCC4)sc3c2)CC1,0,·,-1,·,1,-1
CCN(CC)c1nc(C)nc2c1cnn2CCc1ccccc1,2,·,-1,80*,5,2
CC(C#Cc1ccc2c(c1)COc1c3ccccc3nn1-2)OC(C)(C)C (stereo not given),0,15,-1,104*,5,1
O=C(c1cc2ccccc2[nH]1)N1O[C@@H]2C=C[C@H]1C2,2,?,0,42*,7,6.2*
CCC(=O)N(C)C[C@@H]1Oc2ncc(-c3ccccc3F)cc2C(=O)N([C@H](C)CO)C[C@@H]1C,·,·,·,3,·,·
O=C(Nc1ccc(F)cc1)c1ccc2nsnc2c1,2,39*,0,?,5,1
Cc1ccc(NC(=O)C(=O)NCCCN2CCCC2=O)c(C)c1,3,2,-1,40,5,1
